The full list was thinned out, with hits kept by preference.
Pf apPOL block: Pf-apPOL DNA polymerase inhibition; Recombinant Pf-apPOL, molecular beacon fluorescence, 1.5 h; actives 0.25% (n = 210,000); inhibition, % at 10 µM
mHTT-CaM PPI inh: disrupts binding of mutant huntingtin to calmodulin; AID 1671202; P42858; AlphaScreen His-mHTT/GST-CaM binding, luminescence; inhibition, % at 15 µM; actives 3.6% (n = 190,000);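 note: 0% = both proteins with DMSO and 100% = one protein alone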
* hit, by the source's call; / = no result shown; + = active, no number. Cut-off read from the data, not from the text of the source: active = inhibition above about 50%; inactive = the rest.

SMILES | Pf apPOL block | mHTT-CaM PPI inh
CCc1[nH]nc(-c2ccc(F)c(F)c2)c1NC(=O)COC | -3.4 | 96.7*
CC(CCc1cc(C(C)(C)C)c(O)c(C(C)(C)C)c1)c1cc(C(C)(C)C)c(O)c(C(C)(C)C)c1 (stereo not given) | / | -6.3
COc1ccc(C(NC(=O)CC(C)C)c2ccc3cccnc3c2O)cc1OC (stereo not given) | -8.8 | 24.0
Cc1[nH]c2ccccc2c1C=Nc1c(-c2ccco2)nc2ccccn12 | -3.3 | 91.0*
COc1ccc(C(NC(C)=O)c2cc([N+](=O)[O-])c3cccnc3c2O)cc1 (stereo not given) | -6.8 | 100.0*
COc1ccc(CNc2ccc3c(c2)ncn3C2CCCCC2)cc1 | 5.6 | 46.0
CCOc1cc(/C=C2\C(=O)Nc3ccc(Br)cc32)cc(Cl)c1O | 0.5 | 100.0*
COc1ccc(/C=C2\C=C(c3ccccc3)N(c3ccc(O)cc3)C2=O)cc1 | 1.6 | 59.0*
CCCCNC(=O)CCC1N=C2c3ccccc3N=C(SCc3ccc([N+](=O)[O-])cc3)N2C1=O (stereo not given) | -1.7 | 3.0
Nc1ncc(-c2cccs2)s1 | -7.4 | 19.0
COCCN1C(=O)CCc2cc(NC(=O)c3ccccc3Br)ccc21 | -6.7 | -1.4
COc1cc(OC)c(OC)cc1/C=C1/CCC/C(=C\c2cc(OC)c(OC)cc2OC)C1=O | -0.6 | 64.0*
Cc1ccccc1C(=O)N1CCCN(C2CCN(Cc3ccc(F)cc3)C2=O)CC1 (stereo not given) | 0.2 | 56.7*
Cn1cnc2cc(OC(=O)c3c(F)cccc3F)ccc21 | -5.4 | -10.3
Cc1ccccc1CNC(=O)C1(C)CCCN(S(=O)(=O)c2ccc(F)c(Cl)c2)C1 (stereo not given) | -2.4 | 83.8*
CC(C)Oc1ccc(/C=C2/NC(=O)NC2=O)cc1Cl | -2.2 | 9.0
CC(C(=O)NC1CCCCCC1)C1CCN(S(=O)(=O)c2cccs2)CC1 (stereo not given) | -1.4 | -11.8
CC(=O)Nc1ccc(S(=O)(=O)Nc2ccc3c(c2)OC(C)(C)O3)cc1 | -1.1 | 3.7
COc1ccc(-c2noc(-c3ccc(SCC(=O)N4CCCCC4C)nc3)n2)cc1 (stereo not given) | -7.9 | 0.7
Cc1ccnc(N2CCCC(C(=O)Nc3c(C)cccc3C)C2)n1 (stereo not given) | -0.6 | -9.2
Cn1c(CSC2CN(C(c3ccccc3)c3ccccc3)C2)n[nH]c1=S | -0.4 | /
CN(Cc1ccccc1F)c1cc2c(c3c1ccn3C)C1CCC2C1 (stereo not given) | -0.2 | 56.4*
CCOc1ccc(NC2=C(N3CCCCC3)C(=O)c3ccccc3C2=O)cc1 | 7.7 | 95.8*
CC1(C)CC(=O)C2=C(C1)N(c1ccc(Br)cc1F)C(N)=C(C#N)C2c1cccs1 (stereo not given) | 6.2 | 52.0*
CN(C)c1cccc(C(=O)N2CCC(CCOCc3cccc(F)c3)CC2)c1 | -6.1 | 47.8
SMILES | Pf apPOL block | mHTT-CaM PPI inh
COCCN=C1Nc2ccccc2NC12CCCN(C(=O)Nc1ccc(OC)cc1C)C2 (stereo not given) | -1.5 | 69.9*
Cn1c(Cc2ccccc2)nnc1Sc1ccc(C(=O)O)cc1[N+](=O)[O-] | -1.0 | -2.9
COc1ccc(NS(=O)(=O)c2cc3c(s2)CCN(C(=O)C2CC2)C3)cc1 | -3.3 | 4.5
Cc1cc2[nH]c(C(=O)Nc3ccccc3C)c(CN3CCCC3)c2s1 | 6.7 | 9.0
Cc1ccc(C)c(N2CCN(C(=O)c3cc(C)n4nccc4n3)CC2)c1 | -3.1 | -6.5
O=C(NC(Nc1cccc([N+](=O)[O-])c1)C(Cl)(Cl)Cl)c1ccccc1[N+](=O)[O-] (stereo not given) | -3.3 | 14.0
COc1cc([N+](=O)[O-])c(C)cc1NS(=O)(=O)c1ccc(C)cc1 | -4.8 | -8.7
CCCNc1cc(N2CCC(CCC(=O)NCc3cccnc3)CC2)ncn1 | -2.2 | 6.0
O=C(Cc1cccs1)Nc1ccc2c(c1)OCO2 | -6.9 | 0.1
COc1ccc(-c2csc(Nc3ccc(C(=O)O)cc3)n2)cc1 | 2.3 | 14.7
COc1cc(/C=C(\C#N)c2nc3ccccc3[nH]2)cc(Br)c1O | 8.3 | 1.0
O=C(c1ccc(N2CCNC(c3ccccc3)C2)nc1)N1CCc2ccccc2C1 (stereo not given) | -5.5 | 70.9*
O=C(c1cc2ccccc2[nH]1)N1CCN(c2cc(-c3cccnc3)[nH]n2)CC1 | -2.5 | 9.9
CCN(CC)CC#CC1(O)CCCCC1 | 0.5 | -2.9
Cc1c(Cc2ccc(Cl)cc2)c(NCCCn2ccnc2)n2c(nc3ccccc32)c1C#N | 0.7 | -5.0
CC1CCCC(C)N1c1ncnc(Cl)c1[N+](=O)[O-] (stereo not given) | 2.5 | 10.0
Cc1cccc(-n2nc3c(c2NC(=O)c2cc(Cl)ccc2[N+](=O)[O-])CS(=O)(=O)C3)c1C | 0.4 | 8.0
COc1ccc(NS(=O)(=O)c2ccc(NS(=O)(=O)c3ccc(NC(C)=O)cc3)cc2)cc1 | -1.3 | -0.3
CC1=C(C(=O)Nc2ccc(C)cn2)C(c2ccc(C)cc2)C2=C(CCCC2=O)N1 (stereo not given) | -0.2 | 9.0
O=C1CCC=C1CSc1ccccc1 | / | -7.5
CCOc1ccc2c(c1)-c1c(ssc1=S)C(C)(C)N2C | / | 96.7*
COc1ccc(C=C2SC(=S)N(CCC(=O)O)C2=O)c(OC)c1 | -5.8 | 7.8
COc1ccc(NC(NC(=O)c2cccc(Cl)c2)C(Cl)(Cl)Cl)cc1 (stereo not given) | -5.7 | 65.0*

Screening results from PubChem.
